Screening results (PubChem BioAssay)
The list is not random: actives were taken first. Their share in the collection is about 2.7%.
Tau fluor cs: Counterscreen qHTS for Inhibitors of Tau Fibril Formation, Fluorescence Polarization. tau K18 P301L Alexa594 fluorescence, heparin fibrillization. Potency, µM (top dose mostly 57.7 µM). hit rate 0.93% among 280,000; further: nearly all actives have a fitted effect of over 55% in size
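Human tau K18 P301L (15 uM unlabeled, 0.24 uM Alexa 594-labeled) in 100 mM sodium acetate pH 7 with 20 uM heparin, 6 hr at 37 C. ThT 30 uM added, 1 hr ambient; Alexa 594 FP and total fluorescence read at 555/632 nm.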
Tau fibril FP: qHTS for Inhibitors of Tau Fibril Formation, Fluorescence Polarization; Potency, µM (doses to about 57.7 µM), actives largely listed as inhibitors; hit rate 0.39% among 280,000; K18 P301L tau heparin fibrillization, Alexa594 FP, 6 h; further: nearly all actives have a fitted effect of over 55% in size
Target sequence (P10636 561-689 P618L limits assumed): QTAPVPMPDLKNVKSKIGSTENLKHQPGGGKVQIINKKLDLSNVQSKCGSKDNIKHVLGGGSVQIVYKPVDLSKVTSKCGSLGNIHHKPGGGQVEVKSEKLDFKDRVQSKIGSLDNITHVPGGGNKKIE
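K18 P301L tau (15 uM unlabeled/0.24 uM Alexa 594-labeled, final) + compound + heparin 20 uM final; 100 mM NaOAc pH 7; 6 hr 37 C; ThT 30 uM final added, 1 hr RT; FP ex 555/em 632 nm.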
FBPA coupling cs: qHTS Assay for Inhibitors of Fructose-1,6-bisphosphate Aldolase from Giardia Lamblia: Coupling assay counterscreen | coupling enzyme system counterscreen, AmpLite Red fluorescence | activity change, negative = inhibition, % at 58.2 µM, hits read low | hit rate 0.67% among 290,000 | AID 2472, 2010; in the data active means activity change below about -30%
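First, compound is pin-transferred into glyceraldehyde-3-phosphate coupling-enzyme reagent at 57.5 uM final and held 10 min at RT. Next, substrate, coupling system and AmpLite Red are added. After 20 min RT, fluorescence (525/598 nm) is read.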
Tau fibril ThT: qHTS for Inhibitors of Tau Fibril Formation, Thioflavin T Binding | recombinant tau K18 P301L (four-repeat tau fragment), heparin-induced fibrillization, ThT fluorescence | Potency, µM (highest dose often 57.4 µM), actives largely listed as inhibitors | hit rate 2.1% among 270,000 | AID 1460, 2008; further: nearly all actives have a fitted effect of over 55% in size
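Aggregation was driven by heparin (20 uM final) acting on recombinant tau […] bearing P301L in 100 mM sodium acetate pH 7; fibrils were detected with Thioflavin T.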
Of the large screens only hits and unclear results are named; the others gave an inactive call; ! = not active in a repeat; [ ] = another dose, or the depositor's remark. Unless noted, the call rests on the fitted dose curve; in most records, active means well fitted curve in the direction sought with a large enough effect; inconclusive means small, poorly fitted or top-dose-only effect, or another doubt; inactive means no such curve, though single readings can be large; an effect the other way counts as inactive or inconclusive.

CCN1C(=O)c2ccccc2Sc2ccc(NC(=O)c3ccc(C)c(F)c3)cc21	Tau fibril FP inconclusive (no result: FBPA coupling cs)
CC1(C)CC(=O)C(C2(O)C(=O)NC(=O)NC2=O)=C(O)C1	Tau fibril FP inconclusive, Tau fibril ThT 6.3µM
O=C1NC(=O)N(c2ccccc2)C(=O)/C1=C/C=C/c1ccco1	none (no result: Tau fluor cs, Tau fibril FP, Tau fibril ThT)
NC(=O)c1ccc(N=Nc2c(O)[nH]c(=O)[nH]c2=O)cc1	none
CCOc1cc(C=C2C(=O)NC(=O)NC2=O)ccc1OS(=O)(=O)c1ccccc1	Tau fibril ThT inconclusive
COc1ccc(C(=O)NCCn2cc(SCc3ccc(C(F)(F)F)cc3)c3ccccc32)cc1OC	Tau fluor cs inconclusive, Tau fibril ThT inconclusive (no result: FBPA coupling cs)
COCCNC(=O)c1c(NC(=O)c2ccc(Br)o2)n(Cc2ccccc2)c2nc3ccccc3nc12	FBPA coupling cs -44, Tau fibril ThT inconclusive
O=C(O)c1ccc[nH]c1=S	Tau fibril FP inconclusive, Tau fibril ThT inconclusive
CCN1C(=O)C(=Cc2ccc(N3CCOCC3)o2)C(=O)N(CC)C1=S	Tau fibril ThT 18µM
CC(C)CNC(=O)c1c(N)n(Cc2ccco2)c2nc3ccccc3nc12	Tau fluor cs inconclusive, Tau fibril ThT inconclusive
CC(=O)C1CCC2C3CCC4=CC(=O)CC[C@@]4(C)C3CC[C@]12C (some centres undefined)	Tau fibril ThT inconclusive
CN(C)c1ccc(/C=C/C=C2/C(=O)NC(=O)N(c3ccccc3)C2=O)cc1	Tau fluor cs inconclusive, Tau fibril FP inconclusive, Tau fibril ThT 4µM
COc1ccc(Cn2c(N)c(C(=O)NCc3ccco3)c3nc4ccccc4nc32)cc1OC	Tau fluor cs inconclusive, Tau fibril FP inconclusive, Tau fibril ThT 14µM
Cc1cccc(N2C(=O)NC(=O)/C(=C/c3ccc([N+](=O)[O-])o3)C2=O)c1	FBPA coupling cs -36
Cc1ccccc1-n1c(/C=C/c2c(C)[nH]c3ccccc23)nc2ccccc2c1=O	Tau fluor cs 4µM[quencher], Tau fibril FP inconclusive, Tau fibril ThT inconclusive (no result: FBPA coupling cs)
O=C(O)CC1OCC=C2CN3CCC45C6=CC(=O)C(=O)C([N+](=O)[O-])=C6NC4C1C2CC35 (centres undefined)	Tau fluor cs inconclusive, Tau fibril FP inconclusive, FBPA coupling cs -92, Tau fibril ThT 7.1µM
O=C1NC(=O)N(c2ccc(Cl)cc2)C(=O)/C1=C\c1ccc(Sc2nc3ccccc3[nH]2)o1	Tau fibril FP inconclusive, Tau fibril ThT 14µM
COc1cc(/C=C2/C(=O)N(c3ccccc3)N=C2C)ccc1OS(=O)(=O)c1ccccc1	Tau fluor cs inconclusive, FBPA coupling cs -42, Tau fibril ThT 14µM
COc1cc(O)c(C(=O)O)c(-c2cc(O)c(O)cc2C)c1	Tau fluor cs inconclusive, Tau fibril FP inconclusive, Tau fibril ThT 25µM
CC(C)CNC(=O)c1c(N)n(Cc2ccc3c(c2)OCO3)c2nc3ccccc3nc12	Tau fluor cs inconclusive, Tau fibril FP inconclusive, FBPA coupling cs -51, Tau fibril ThT inconclusive
CC(C)OCCCNC(=O)c1c(N)n(Cc2cccs2)c2nc3ccccc3nc12	Tau fluor cs inconclusive, Tau fibril FP inconclusive, FBPA coupling cs -46, Tau fibril ThT inconclusive
O=C(N/N=C/c1c(O)n(CCC2=CCCCC2)c(=O)[nH]c1=O)c1ccccc1	Tau fibril ThT inconclusive
Cc1ccc(C=C2C(Cl)=C(Cl)C(Cl)=C2Cl)cc1	Tau fluor cs inconclusive, Tau fibril FP inconclusive, Tau fibril ThT 16µM
O=C(Nc1ccc(Cl)c(Cl)c1)c1ccco1	none (no result: Tau fluor cs, Tau fibril FP, Tau fibril ThT)
C=C(C=O)C[C@@H]1C[C@H](O)C2OC3C[C@]4(C)OC5/C=C\CC6OC7C(CC=CCC6OC5CCCC4OC3CC2O1)OC1CC2OC3CC(=O)OC3C[C@@H](C)C[C@@]2(C)OC1C[C@@H]7C (some centres undefined)	Tau fibril FP 4µM, Tau fibril ThT 3.5µM
COc1ccc(Nc2c(-c3cc(Br)ccc3O)nc3ncccn23)cc1OC	Tau fluor cs 8.9µM[quencher], Tau fibril ThT inconclusive (no result: FBPA coupling cs)
C[C@H]1COC2=C1C(=O)C(=O)c1c2ccc2c1CCCC2(C)C	Tau fibril FP inconclusive, Tau fibril ThT 13µM
CN1C(=O)/C(=C/c2ccc(N3CCCCCC3)o2)C(=O)NC1=S	Tau fibril ThT 14µM
CCOC(=O)c1c(NS(=O)(=O)c2ccccc2)n(CCCOC)c2nc3ccccc3nc12	Tau fibril FP inconclusive, FBPA coupling cs -39, Tau fibril ThT inconclusive
COC(=O)c1cc(NC(=O)Cn2nc(-c3ccccc3)c3c(c2=O)CCCC3)cc(C(=O)OC)c1	Tau fibril FP inconclusive (no result: FBPA coupling cs)
O=C(Nc1ccc2nc(SCC(=O)N3CCCc4ccccc43)sc2c1)c1cccc(F)c1	Tau fluor cs inconclusive, Tau fibril FP inconclusive (no result: FBPA coupling cs)
Cc1cccc(N2C(=O)NC(=O)/C(=C\C=C\c3ccco3)C2=O)c1	Tau fibril FP inconclusive, Tau fibril ThT 10µM
CNc1cc(Cl)c2nonc2c1[N+](=O)[O-]	Tau fluor cs inconclusive, Tau fibril ThT 11µM
COc1ccc(C(=O)Nc2ccc3c(c2)N(C)C(=O)c2ccccc2S3)cc1OC	Tau fluor cs inconclusive, Tau fibril FP inconclusive (no result: FBPA coupling cs)
COc1cccc(CSc2nc(-c3ccccc3OC)nc3c2Cc2c(CO)cnc(C)c2O3)c1	Tau fibril ThT inconclusive (no result: FBPA coupling cs)
Cc1ccc(N2C(=O)NC(=O)/C(=C\C=C\c3ccco3)C2=O)cc1	Tau fluor cs inconclusive, Tau fibril FP 13µM (no result: Tau fibril ThT)
CN1C(=O)C(Cc2ccsc2)C(=O)N(C)C1=O	Tau fibril FP 32µM, Tau fibril ThT 25µM
O=C(N=Nc1c(O)[nH]c(=O)[nH]c1=O)C1COc2cc3ccccc3cc2O1 (centres undefined)	Tau fibril FP inconclusive, FBPA coupling cs -30, Tau fibril ThT inconclusive
Cc1ccc(/C=C2\C(=O)NC(=S)N(c3cccc(F)c3)C2=O)o1	none (no result: Tau fluor cs, Tau fibril FP, Tau fibril ThT)
C=C1CCC(O)C/C1=C\C=C1/CCCC2(C)C1CCC2C(C)CCCC(C)C (centres undefined)	Tau fibril ThT inconclusive
CCOP(=S)(OCC)Oc1ncn(-c2ccccc2)n1	none (no result: Tau fluor cs, Tau fibril FP, Tau fibril ThT)
COCCCNC(=O)c1c(N)n(Cc2ccco2)c2nc3ccccc3nc12	Tau fluor cs inconclusive, Tau fibril ThT inconclusive
O=C1C(=O)c2ccccc2-c2ccccc21	Tau fibril FP inconclusive, FBPA coupling cs -82, Tau fibril ThT 3.2µM
COC(=O)C1CN(C#N)N(c2ccc(Cl)cc2)C12c1ccccc1-c1ccccc12 (centres undefined)	Tau fibril FP inconclusive, Tau fibril ThT 10µM
O=C(O)CC1OCC=C2CN3CCC45c6ccccc6NC4C1C2CC35 (centres undefined)	none
